About 2,700 (4%) of roughly 68,000 compounds showed an effect of 50% or more. This is one part of a sample in which strong results are shown more often than they occur.

The assay has as its system Plasmodium berghei. In words: Screen against P. berghei liver stage (PbLuc), transformed with Luciferase, at 2uM. The class given is functional, HepG2. The note with it: tested at 2 uM.
As for `O=S1(=O)CCCN1Cc1coc(-c2cccs2)n1`, the INHIBITION is 21.33%.

Turning to `COC1CC2(CCN(Cc3nccn3C)CC2)C1`, the INHIBITION was 52.66%.

For `CCOCCOC(C)C(=O)NCc1cn2cc(Br)ccc2n1` (stereo unspecified), the INHIBITION is recorded as -4.1%.

`Cn1c(=O)oc2cc(Nc3nccnc3C#N)ccc21`: the INHIBITION worked out at 9.42%.

Take `NC1CCC(Nc2nccc(CCC(F)(F)F)n2)CC1` (stereo unspecified): the INHIBITION was determined as 2.17%.

Regarding `CC(C)NC(=O)CN(C1CC1)C(C)C1CC1` (stereo unspecified), the INHIBITION was determined as -26.26%.

As to `Cc1cc(F)ccc1C(=O)N1C[C@@H]2COC[C@]2(COCC2CC2)C1`, the INHIBITION is given as 65.38%.

For the compound `Cn1ccc(CN2CCCC23CCN(Cc2cccc(F)c2)CC3)n1`, the INHIBITION was determined as 1.81%.

Regarding `COc1ccc(NC(=O)C(c2cccc(F)c2)N2CCOCC2)cc1` (stereo unspecified), the INHIBITION was 26.65%.

Regarding `CS(=O)(=O)c1ccc(Cl)c(C(=O)NCCC2=CCCCC2)c1`, the INHIBITION is recorded as 6.92%.

Turning to `Cc1cnc(C(=O)NCC2CCOc3ccccc3C2)cn1` (stereo unspecified), the INHIBITION is listed as 10.05%.

As to `Cc1ccnc(C2CCN(C(=O)c3cnn(C)c3)CC2)n1`, the INHIBITION came out at 11.74%.

Turning to `CN(Cc1ccco1)C(=O)Nc1cc(C(F)(F)F)c[nH]c1=O`, the INHIBITION is 19.35%.

Regarding `CN1CCCN(c2ccc(F)cc2CNC(=O)c2ccsc2)CC1`, the INHIBITION is 31.05%.

Regarding `Cn1cccc1C(=O)N1CCC2(CCN2c2ncccn2)C1` (stereo unspecified), the INHIBITION was 27.42%.

`Cc1nnc([C@H]2C[C@H]3OCC[C@H]3N(S(=O)(=O)C3CC3)C2)o1`: the INHIBITION was determined as 50.32%.

Take `COc1ccc(C(=O)NCc2ccco2)nn1`: the INHIBITION came to 65.1%.

Regarding `CCN1C[C@@H]2CN(C(=O)c3cccn3C)C[C@@H]2C1=O`, the INHIBITION is listed as 17.05%.

With `CN(Cc1ccc(C#N)cc1)CC1CCS(=O)(=O)C1` (stereo unspecified), the INHIBITION is given as 54.78%.

As to `CC1CCC(NC(=O)Nc2ccc(CC(=O)N(C)C)cc2)CC1` (stereo unspecified), the INHIBITION is on record as 35.5%.

Turning to `CCC[C@@H]1CN(Cc2cc(OC)c3c(c2)OCO3)C[C@H]1C(=O)O`, the INHIBITION is recorded as 57.75%.

As for `CCO[C@@H]1CCN(C(=O)c2ccc[nH]2)[C@@H]1Cc1cnn(C)c1`, the INHIBITION is on record as 5.28%.

Regarding `O=C1OC2(CCN(C3CCCOC3)CC2)CN1CCc1ccccc1` (stereo unspecified), the INHIBITION is reported as -1.27%.

As to `CCOc1ccc(Br)cc1C1CCCCN1` (stereo unspecified), the INHIBITION is given as -0.44%.

In the case of `CCN(C)Cc1cccc(CNC(=O)CSCc2ccccn2)c1`, the INHIBITION was 72.94%.

With `Cc1nnc(N2C[C@@H]3CCCO[C@@H]3[C@H](N3CCCC3=O)C2)s1`, the INHIBITION turned out to be 21.57%.

In the case of `Cn1c(N2CCOCC2)nc2cc(C(=O)N3CC(O)CO3)ccc21` (stereo unspecified), the INHIBITION is -23.4%.

Take `Cc1ccc(CN2CC[C@H]3[C@H](CO[C@H]3CN(C)C)C2)o1`: the INHIBITION is given as -0.69%.

On to `CCN1CC2(CC1=O)CN(C(C)=O)CCN(C(=O)NC)C2` (stereo unspecified), for which the INHIBITION worked out at -17.59%.

Regarding `Cc1cccnc1CN1CC[C@@](C)(O)[C@H](Oc2ccccc2)C1`, the INHIBITION is on record as 37.4%.

Consider `Cc1ccc2oc(SCC(N)=O)nc2n1`, for which the INHIBITION is on record as -30.1%.

For `CCc1c(C)nc2cc(C3CCN(Cc4ccc(F)cc4)C3)nn2c1O` (stereo unspecified), the INHIBITION is 40.31%.

With `O=C1NCCCCC1Sc1nnc(C2CC2)n1C1CC1` (stereo unspecified), the INHIBITION stood at 58.24%.

Take `Cc1cnn(C2CN(Cc3nc(-c4ccsc4)no3)C2)c1`: the INHIBITION came out at 56.02%.

As to `CCc1n[nH]c(C2CN(C(=O)c3cscn3)CCO2)n1` (stereo unspecified), the INHIBITION was determined as -34.61%.

In the case of `CCS(=O)(=O)Nc1ccc2[nH]c(C3CCC3)nc2c1`, the INHIBITION stood at 74.44%.

As for `CCC(=O)Nc1ccc(C(C)NC(=O)COC)cc1` (stereo unspecified), the INHIBITION is recorded as -64.67%.

As to `CN1[C@@H]2CC[C@H]1CN(C(=O)c1ccc(-c3ccccc3)[nH]1)CC2`, the INHIBITION is given as 21.95%.

Take `Cc1nc(CC(=O)N2CCCC2Cn2cccn2)cs1` (stereo unspecified): the INHIBITION is 34.53%.

Consider `COc1ccc(OCc2cc(C(=O)N3CCSCC3)n[nH]2)c(Cl)c1`, for which the INHIBITION is 8.48%.

As for `CC1CCN(C(=O)CN2CC(c3nc(C4CC4)no3)C2)CC1`, the INHIBITION is listed as 12.57%.

In the case of `CSc1ncc(CNC(C)c2cnn(-c3ccc(F)cc3F)c2C)cn1` (stereo unspecified), the INHIBITION was -20.35%.

Regarding `CCOc1ccc(CNCC(O)c2ccccc2)cc1Cl` (stereo unspecified), the INHIBITION is given as 38.61%.

For `O=C(O)[C@]12CCCN(Cc3ccccc3)C[C@H]1CN(c1ncccn1)C2`, the INHIBITION is listed as -0.75%.

As to `Cc1cncc(NCc2ccccc2N2CCOCC2)c1`, the INHIBITION is 11.88%.

Regarding `Fc1ccccc1C1(CNC2CCOC3(CCOCC3)C2)CCCC1` (stereo unspecified), the INHIBITION was -27.61%.

With `CCn1cnnc1CNC(=O)N1CCN(c2cccs2)CC1`, the INHIBITION was found to be 54.85%.

For the compound `CC(C)CNC(=O)CNc1c(NCc2ccco2)c(=O)c1=O`, the INHIBITION is 10.93%.

For `CCc1cc(NCCC(F)(F)F)nc(N2CCOCC2)n1`, the INHIBITION amounted to 35.15%.

With `COC(=O)N1CCCC(NC(=O)NCc2ccc(C)nc2)C1` (stereo unspecified), the INHIBITION came out at 22.07%.

Turning to `N#Cc1ccccc1N1CCCN(C(=O)CCc2nccs2)CC1`, the INHIBITION is 63.95%.

As to `Cn1cc(Cl)cc1C(=O)N1CCCN(Cc2ccccc2)CC1`, the INHIBITION is -7.88%.

For the compound `CCc1nn(C)c2[nH]nc(NC(=O)c3cccnc3OC)c12`, the INHIBITION is on record as -3.4%.

With `O=C(c1ccc2c(c1)OCO2)N1CCCC(n2ccnc2)C1` (stereo unspecified), the INHIBITION stood at -0.05%.

`Cc1nn(C)c(N(C)C)c1CNCCC(=O)NC1CCCC1`: the INHIBITION is listed as 41.76%.

As for `Cc1cccc2c1OCCCC2NCc1nccn1Cc1ccccc1` (stereo unspecified), the INHIBITION is listed as 21.72%.

Turning to `CCn1ccnc1CN1CCN(Cc2cccc(C#N)c2)CC1`, the INHIBITION is on record as -49.45%.

With `Cc1ccccc1[C@@H]1CN(CCCS(=O)(=O)N(C)C)C[C@H]1C(=O)O`, the INHIBITION is 52.3%.

`O=C(Nc1ccccc1)N1CCc2nc(C(=O)N3CCCC3)sc2CC1`: the INHIBITION was -18.86%.

As for `COc1cc(CNCc2ccnc(N3CCCC3)c2)cc(OC)c1`, the INHIBITION is listed as -2.71%.

With `O=C(Cc1ccncc1)N(CCO)CCSc1ccc(Cl)cc1`, the INHIBITION turned out to be 47.2%.

For the compound `COc1cc2nc3n(c(=O)c2cc1OC)CCN(C(=O)C1CCC1)CC3`, the INHIBITION is on record as -50.24%.

For `CN(C)C(=O)c1cccnc1SCc1ccccc1Cl`, the INHIBITION is listed as 17.31%.

On to `Cc1nonc1CN(C)Cc1nc(-c2ccccc2Cl)oc1C`, for which the INHIBITION came to 51.96%.

As to `O=C(NCCc1ccccc1)N1C[C@@H]2C[C@H](C(=O)N3CCCC3)[C@H](C1)O2`, the INHIBITION is on record as -0.89%.

As for `Cc1nc(NCc2ccc(C)o2)cc(C2CCNCC2)n1`, the INHIBITION was 7.42%.

The record behind these values is ChEMBL document CHEMBL4513216, “Probing the Open Global Health Chemical Diversity Library for Multistage-Active Starting Points for Next-Generation Antimalarials” (ACS Infect Dis, 2020).
